# Screening data as filed in PubChem.
# Shown are actives, neighbours in structure and some others; about 17% of the full set was active somewhere.
# TDP1 cell noCPT – qHTS for Inhibitors of human tyrosyl-DNA phosphodiesterase 1 (TDP1): qHTS in cells in absence of CPT. DT40 Tdp1-/- hTDP1 cells, no CPT, ATP luminescence, 48 h. Potency, µM (doses to about 46.2 µM), actives largely listed as inhibitors. actives 15% (n = 420,000). AID 686978, 2013; further: nearly all actives have a fitted effect of over 55% in size
#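 Compound effects on proliferation are scored in DT40 Tdp1-/-;hTDP1 cells in the absence of CPT. ATP levels (CellTiter-Glo luminescence) are recorded after a ≥48 hr, 37 °C incubation.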
# HepG2 tox – kills HepG2 cells in TGF-b inhibitor counter-screen | HepG2 CAGA-GFP viability, ATP luminescence, 18 h | Potency, µM (highest dose often 46.1 µM), actives largely listed as cytotoxic | actives 0.76% (n = 410,000)
#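 HepG2 CAGA-GFP cells (1000/well, DMEM with 1% FBS) received compound, then TGF-beta at 500 pg/mL final, and were incubated 18 hours at 37 degrees C. Viability was read by CellTiter-Glo luminescence. Media-only wells were set as complete cell-killing and DMSO as no toxicity.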
# DT40 TDP1 CPT – DT40-hTDP1 cell growth loss with CPT; chicken DT40 Tdp1-/-;hTDP1 cells + 20 nM CPT, ATP luminescence, 48 h; actives 12% (n = 420,000); Potency, µM (doses to about 46.2 µM), actives largely listed as inhibitors; further: nearly all actives have a fitted effect of over 55% in size
#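 Cell growth measured by CellTiter-Glo luminescence after a minimum 48 h, 37 C compound exposure with 20 nM CPT in Tdp1-knockout DT40 cells stably expressing hTDP1, seeded 400/well; qHTS titration format.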
# S2 tox – cell viability loss in ATXN counter-screen | Potency, µM (titrated, usually from 56.7 µM), most hits filed as cytotoxic | AID 651635 | actives 0.49% (n = 400,000) | S2 cells (HEK-293 line with an ATXN2-luciferase reporter) viability, CellTiter-Fluor protease fluorescence, 24 h; further: nearly all actives have a fitted effect of over 40% in size
# ATXN2 expr inh – ATXN2 expression inhibition; Potency, µM (titrated, usually from 57 µM), actives largely listed as inhibitors; AID 1745845; actives 0.72% (n = 360,000); HEK-293 ATXN2-luciferase reporter, luminescence, 24 h; further: nearly all actives have a fitted effect of over 55% in size
#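 ATXN2-luciferase reporter cells (luciferase flanked by upstream and downstream ATXN2 gene portions) were treated 24 h at 37 °C with compounds at up to 57 uM. SteadyGlo luminescence gave expression; GF-AFC fluorescence gave viability.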
# TGFb SMAD3 inh – inhibitors of TGF-b signaling. Potency, µM (titrated, usually from 46.1 µM), hits mostly inhibitors. actives 1.2% (n = 410,000). AID 588855. HepG2 CAGA-GFP TGF-b/SMAD3 reporter, GFP fluorescence, 18 h; TGF-beta stimulated, 500 pg/mL final; further: nearly all actives have a fitted effect of over 65% in size
#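 HEPG2 CAGA-GFP cells (1000/well, DMEM with 1% FBS) were pre-incubated 2 h at 37 degrees C, given compound by pin tool, then stimulated with TGF-beta at 500 pg/mL final for 18 h before per-cell GFP fluorescence imaging.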
# A number is an active result; i = inactive; ? = inconclusive; nt = no result given; ! = not confirmed by another sample; [ ] = another dose, or the depositor's remark. The call rests on the fitted dose curve; in most records, active means well fitted curve in the direction sought with a large enough effect; inconclusive means small, poorly fitted or top-dose-only effect, or another doubt; inactive means no such curve, though single readings can be large; an effect the other way counts as inactive or inconclusive.
SMILES,TDP1 cell noCPT,HepG2 tox,DT40 TDP1 CPT,S2 tox,ATXN2 expr inh,TGFb SMAD3 inh
Cc1ccc2nc(-c3ccco3)c(CC(C)(C)C)n2c1,9.2µM,i,10µM,20µM,?,?
CC(=O)NC(CC(=O)N(Cc1ccccc1)c1ccc(C)cc1)c1ccccc1 (centres undefined),?,i,i,i,i,i
CCOC(=O)c1ccc(NC(=O)CSc2nc3c(c(=O)n2C)SC(C)C3)cc1 (centres undefined),26µM,i,18µM,?,i,?
COC(=O)C1N2C(=O)N(C)[C@H](C(=O)OC)[C@H]2SC1(C)C (some centres undefined),i,i,i,nt,nt,i
Cc1ccc2oc(-c3cc(NC(=O)c4ccco4)ccc3Cl)nc2c1,?,i,?,?,i,?
Cn1c(CNC(=O)OC(C)(C)C)nnc1SCC(=O)N1CCOCC1,i,i,i,i,i,i
Cc1cc(C)c2c(/C=C/c3ccc(N(C)C)cc3)ccnc2c1,?,i,?,nt,nt,i
Cc1cc2c(cc1C)C(=O)C(Br)=C(N)C2=O,16µM,i,26µM,i,i,i
CC1(C2CC2)NC(=O)N(CC(=O)Nc2ccc(F)cc2F)C1=O (centres undefined),i,i,i,i,i,i
COc1ccc(CN2C(=O)C(NC(=O)c3ccccc3OC)(C(F)(F)F)N=C2c2ccccc2)cc1 (centres undefined),14.6µM,i,18.4µM,i,i,?
COc1ccc(CN(CC(=O)NCc2ccc(F)cc2)C(=O)CCC(=O)Nc2ccccn2)cc1,?,i,i,i,i,i
Cc1cc(=O)[nH]c(SCc2ccc(Cl)cc2Cl)n1,23µM,i,i,i,nt,i
CCCCCOC(=O)C1=C(C)NC(=O)NC1c1ccc2c(c1)OCO2 (centres undefined),i,i,i,i,i,i
CC1(C)CC(=O)C=C(NNC(=O)OC(C)(C)C)C1,i,i,i,i,i,i
COc1cccc(C(=O)COc2ccc3c(C)cc(=O)oc3c2)c1,2.3µM,i,3.3µM,i,i,i
COc1cc(-c2nc(SCC(=O)Nc3ccc4c(c3)OCO4)c(-c3ccccc3)[nH]2)cc(OC)c1OC,16µM,i,?,?,?,i
CCc1nc2ccc(C(=O)NCc3ccc4c(c3)OCO4)cn2c1N(CC)Cc1cccc(Br)c1,?,i,?,?,?,?
Cc1cccc(NC(=O)CCn2cnc3ccccc3c2=O)c1,?,i,?,i,i,i
CC(=O)N1CC(C(=O)Nc2ccc3c(c2)OCO3)Oc2ccccc21 (centres undefined),i,i,i,i,i,i
COc1ccc(/C=C(\C#N)C(=O)NCC2CCCO2)cc1OC (centres undefined),i,i,i,i,i,i
CCOc1ccc(OCCC(=O)N(CCOC)c2c(N)n(Cc3ccccc3)c(=O)[nH]c2=O)cc1,i,i,i,i,i,i
C#Cc1ccccc1OCCCN1CCC(C(O)(c2ccccc2)c2ccccc2)CC1,8.2µM,nt,9.2µM,39.8µM,31.6µM,nt
FC(F)(F)c1cc(C(F)(F)F)c2ccc(N/N=C/c3ccccc3)nc2n1,i,i,i,i,i,?
COc1cc(-c2coc3c(C(=O)NCc4ccc(N(C)C)cc4)cccc23)ccc1O,?,i,16µM,?,?,i
CC(C)N(C(=O)CSc1ccc(S(=O)(=O)N2CCCCC2)cn1)c1ccccc1,14.6µM,i,?,i,i,?
SMILES,TDP1 cell noCPT,HepG2 tox,DT40 TDP1 CPT,S2 tox,ATXN2 expr inh,TGFb SMAD3 inh
CCC(C)(C)n1nnnc1C(c1cc2cc(C)cc(C)c2[nH]c1=O)N1CCN(Cc2ccc3c(c2)OCO3)CC1 (centres undefined),?,i,i,i,i,i
Cc1ccc(C)c(NC(=O)CN(C)C(C)C(=O)N2CC(C)CC(C)C2)c1 (centres undefined),?,i,i,i,i,i
Nc1ccc(/C=C/c2cc(Cl)nc3ccccc23)cc1,3.98µM,i,3.98µM,nt,nt,i
N=C1SC(=Cc2ccc(-c3ccc4c(c3)C(=O)NC4=O)o2)C(=O)N1c1ccc(Br)cc1,nt,nt,nt,nt,i,nt
CN1N=C(N)c2cn([C@@H]3O[C@H](COP(=O)(O)O)[C@@H](O)[C@@H]3O)c3ncnc1c23,nt,nt,nt,nt,i,nt
C=CCOc1ccccc1/C=N/NC(=O)c1ccc(Cl)cc1Cl,?,i,i,i,i,i
Brc1ccc2c(c1)C(C1=NCCN1)c1ccccc1CS2 (centres undefined),5.8µM,i,7.3µM,?,i,i
Cc1cc(C)c2c(N)c(C(=O)N3CCc4ccccc4C3)sc2n1,29µM,i,?,i,nt,?
CCc1nn(-c2ccccc2)c2nc(-c3ccccc3OC)c3cc(OC)c(OC)cc3c12,16.4µM,i,18.4µM,i,i,i
C=CCN(CC=C)C(=S)NC(=O)c1ccc(OC)c(Br)c1,5.8µM,i,12µM,?,?,i
O=S(=O)(N/N=C\c1ccc2c(c1)OCO2)c1ccc(F)cc1,i,i,i,i,i,i
CC(C)CN(Cc1cc(=O)oc2cc3c(cc12)CCCC3)CC(C)C,20.6µM,i,?,i,nt,i
COc1ccc(/C=N/NC(=O)CNc2ccc(Br)cc2)c(C(=O)O)c1OC,i,i,i,i,i,i
S=C(Nc1ccc(Br)cc1)NC1CCCC1,21µM,i,?,i,i,?
O=C(NC(=S)Nc1cccc(NC(=S)NC(=O)c2ccco2)n1)c1ccco1,5.17µM,i,i,i,i,?
Cc1ccc(C(C)C)cc1OCC(=O)NCCCn1ccnc1,23µM,i,?,i,i,i
Cc1nn(-c2ccc(N3CCCCC3)nn2)c(C)c1CCC(=O)Nc1cccc(F)c1,21µM,i,?,?,nt,i
CC(C)Oc1ccc(C(=O)NC(=S)N2CCOCC2)cc1,?,i,?,i,i,i
O=S(=O)(c1ccc(Br)cc1)N1CCN(c2ccc3nnc(-c4ccccc4)n3n2)CC1,21µM,i,18µM,i,i,i
